Reference: PubChem BioAssay (EPA / NIEHS)
“And” between values parts separate entries of the source, which are not always exact repeats. Equal values may be shown once. Inconclusive results are not listed. The source made the active and inactive calls. The calls were made as follows: active = hit-call score of the fitted dose curve at least 0.9, where 1 is the maximum; inconclusive = response in the unintended direction; inactive = score below 0.9.

What was measured:
[1] = ATG_M_06_XSP2: Attagene TRANS-FACTORIAL Multi-Species (XSP2) HepG2 Assay for M06 Transcription Factor (Internal Marker) (AID 2283811);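 also: internal background marker reporter mRNA measured by RT-PCR and capillary electrophoresis; hits are increases in signal above the DMSO baseline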
In short: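 Cells of the human liver line HepG2 carried transfected reporter transcription units and were treated for 24 h. Induced reporter transcripts were detected by fluorescence after RT-PCR and capillary electrophoresis, with activity fitted in the gain direction against DMSO.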

[2] = tested on: turtle Estrogen Receptor (ERa), gene 101933533; test: ATG_trERa_XSP2: Attagene TRANS-FACTORIAL Multi-Species (XSP2) HepG2 Assay for turtle Estrogen Receptor (ERa) (AID 2283812);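 also: actives raise reporter signal above DMSO so AC50 reflects agonist activity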
In short: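 Readout is reporter mRNA quantified by RT-PCR with capillary electrophoresis after 24 h compound exposure, increase relative to DMSO. Uses transiently transfected human HepG2 liver cells carrying a chimeric turtle ERa-Gal4 receptor driving GAL4-UAS reporters.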

[3] = target: Estrogen receptor beta (Homo sapiens) (UniProt Q92731); test: ATG_hERb_XSP2: Attagene TRANS-FACTORIAL Multi-Species (XSP2) HepG2 Assay for human Estrogen Receptor (ERb) (AID 2283813);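 also: actives raise reporter mRNA above DMSO so AC50 reflects agonist induction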
Chain of Estrogen receptor beta (Homo sapiens) (Q92731 whole entry, looked up, the tested form may be a part): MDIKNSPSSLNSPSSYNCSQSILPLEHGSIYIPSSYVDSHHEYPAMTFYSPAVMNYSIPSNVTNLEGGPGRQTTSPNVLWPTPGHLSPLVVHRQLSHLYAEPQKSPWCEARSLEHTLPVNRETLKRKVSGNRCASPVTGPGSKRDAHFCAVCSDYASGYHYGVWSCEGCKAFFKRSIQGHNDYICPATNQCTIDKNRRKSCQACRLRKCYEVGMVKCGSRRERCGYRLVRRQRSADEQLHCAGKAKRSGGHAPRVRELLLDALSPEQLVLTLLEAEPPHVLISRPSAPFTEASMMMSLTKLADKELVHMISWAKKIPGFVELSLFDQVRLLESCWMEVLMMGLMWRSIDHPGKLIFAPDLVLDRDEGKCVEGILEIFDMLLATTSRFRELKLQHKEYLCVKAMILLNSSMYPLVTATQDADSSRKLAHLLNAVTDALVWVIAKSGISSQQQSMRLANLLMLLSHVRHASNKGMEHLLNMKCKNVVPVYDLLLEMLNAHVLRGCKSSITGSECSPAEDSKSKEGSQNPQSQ
In short: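 Transient TRANS reporter system in HepG2: after 24 h of chemical, RNA is reverse-transcribed, reporter cDNA amplified, FAM-labelled and sized by capillary electrophoresis. Induction of the human ERb-Gal4 reporter is measured relative to DMSO.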

[4] = target: zebrafish Estrogen Receptor (ER1), esr1 (gene 259252) (UniProt P57717); test: ATG_zfER1_XSP2: Attagene TRANS-FACTORIAL Multi-Species (XSP2) HepG2 Assay for zebrafish Estrogen Receptor (ER1) (AID 2283816)
Chain of zebrafish Estrogen Receptor (ER1), esr1 (gene 259252) (P57717 whole entry, looked up, the tested form may be a part): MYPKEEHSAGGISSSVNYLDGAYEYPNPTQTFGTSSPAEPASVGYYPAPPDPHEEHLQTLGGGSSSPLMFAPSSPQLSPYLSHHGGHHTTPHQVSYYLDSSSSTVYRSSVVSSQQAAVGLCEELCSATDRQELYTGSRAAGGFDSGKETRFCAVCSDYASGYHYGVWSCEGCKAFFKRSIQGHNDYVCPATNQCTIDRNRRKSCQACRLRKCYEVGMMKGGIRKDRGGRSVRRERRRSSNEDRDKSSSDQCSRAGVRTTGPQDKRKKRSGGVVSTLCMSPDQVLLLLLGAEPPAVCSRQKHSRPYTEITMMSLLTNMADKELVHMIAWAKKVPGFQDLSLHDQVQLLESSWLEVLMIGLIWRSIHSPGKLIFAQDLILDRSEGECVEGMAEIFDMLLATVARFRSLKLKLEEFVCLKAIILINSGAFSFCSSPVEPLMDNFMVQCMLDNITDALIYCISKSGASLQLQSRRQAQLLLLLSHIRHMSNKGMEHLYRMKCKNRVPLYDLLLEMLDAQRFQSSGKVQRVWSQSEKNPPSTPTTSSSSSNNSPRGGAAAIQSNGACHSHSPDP
In short: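 After 24 h compound exposure, RNA from transfected HepG2 cells was reverse-transcribed and reporter transcripts resolved by capillary electrophoresis. The TRANS format reads exogenous zebrafish ER1-Gal4 chimera activity on GAL4-UAS elements; gain of signal against DMSO.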

[5] = tested on: turtle Thyroid Hormone Receptor, alpha (TRa), gene 101949057; test: ATG_trTRa_XSP1: Attagene TRANS-FACTORIAL Multi-Species (XSP1) HepG2 Assay for turtle Thyroid Hormone Receptor, alpha (TRa) (AID 2283806)
In short: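 After 24 h chemical exposure, reporter transcripts were measured by RT-PCR with fluorescent primer extension, HpaI digestion and capillary electrophoresis. Cells were transiently transfected HepG2 expressing exogenous NR-Gal4 chimeras; medium contained 3 nM 6-alpha-fluorotestosterone; fitted upward relative to DMSO.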

[6] = target: zebrafish Thyroid Hormone Receptor alpha (TRa), thraa (gene 30670) (UniProt Q98867); test: ATG_zfTRa_XSP1: Attagene TRANS-FACTORIAL Multi-Species (XSP1) HepG2 Assay for zebrafish Thyroid Hormone Receptor alpha (TRa) (AID 2283807)
Chain of zebrafish Thyroid Hormone Receptor alpha (TRa), thraa (gene 30670) (Q98867 whole entry, looked up, the tested form may be a part): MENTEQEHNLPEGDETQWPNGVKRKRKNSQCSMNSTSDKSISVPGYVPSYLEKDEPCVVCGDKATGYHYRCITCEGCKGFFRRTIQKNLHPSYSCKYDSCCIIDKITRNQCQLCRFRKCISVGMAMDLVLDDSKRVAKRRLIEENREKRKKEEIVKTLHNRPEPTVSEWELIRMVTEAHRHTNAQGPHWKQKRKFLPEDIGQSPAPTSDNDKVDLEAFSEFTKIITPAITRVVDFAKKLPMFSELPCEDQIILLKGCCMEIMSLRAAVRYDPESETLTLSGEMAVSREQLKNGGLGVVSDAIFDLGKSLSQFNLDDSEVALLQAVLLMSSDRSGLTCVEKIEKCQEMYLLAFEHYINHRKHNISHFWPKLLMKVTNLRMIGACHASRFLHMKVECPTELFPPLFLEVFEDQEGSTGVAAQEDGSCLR
In short: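 Reporter transcripts driven by a chimeric zebrafish TRa–Gal4 protein were measured by RT-PCR with fluorescent labelling and capillary electrophoresis. These came from transiently transfected HepG2 cells after 24 h chemical exposure, with 3 nM 6-alpha-fluorotestosterone added; baseline was DMSO.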

[7] = target: human Thyroid hormone Receptor beta (TRb), THRB (gene 7068) (UniProt P10828); test: ATG_hTRb_XSP1: Attagene TRANS-FACTORIAL Multi-Species (XSP1) HepG2 Assay for human Thyroid hormone Receptor beta (TRb) (AID 2283808)
Chain of human Thyroid hormone Receptor beta (TRb), THRB (gene 7068) (P10828 whole entry, looked up, the tested form may be a part): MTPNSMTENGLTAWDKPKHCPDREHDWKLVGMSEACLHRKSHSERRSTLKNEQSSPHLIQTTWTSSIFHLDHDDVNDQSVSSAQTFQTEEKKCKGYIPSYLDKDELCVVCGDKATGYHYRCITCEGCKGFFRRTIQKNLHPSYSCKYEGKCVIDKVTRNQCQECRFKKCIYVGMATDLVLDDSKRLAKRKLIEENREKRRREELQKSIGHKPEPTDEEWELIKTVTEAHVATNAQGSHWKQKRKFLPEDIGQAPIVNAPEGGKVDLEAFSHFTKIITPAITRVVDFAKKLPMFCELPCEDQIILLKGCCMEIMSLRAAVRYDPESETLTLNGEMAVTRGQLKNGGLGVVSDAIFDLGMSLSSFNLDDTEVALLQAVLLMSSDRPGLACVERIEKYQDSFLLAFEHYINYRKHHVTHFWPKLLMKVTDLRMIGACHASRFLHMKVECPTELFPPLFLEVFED
In short: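 Readout is reporter mRNA induction measured by RT-PCR, fluorescent labelling and capillary electrophoresis, fitted upward relative to DMSO. Transiently transfected human HepG2 cells expressing NR-Gal4 chimeras were dosed for 24 h, medium containing 3 nM 6-alpha-fluorotestosterone.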

[8] = target: zebrafish Thyroid Hormone Receptor beta (TRb), thrb (gene 30607) (UniProt Q9PVE4); test: ATG_zfTRb_XSP1: Attagene TRANS-FACTORIAL Multi-Species (XSP1) HepG2 Assay for zebrafish Thyroid Hormone Receptor beta (TRb) (AID 2283809)
Chain of zebrafish Thyroid Hormone Receptor beta (TRb), thrb (gene 30607) (Q9PVE4 whole entry, looked up, the tested form may be a part): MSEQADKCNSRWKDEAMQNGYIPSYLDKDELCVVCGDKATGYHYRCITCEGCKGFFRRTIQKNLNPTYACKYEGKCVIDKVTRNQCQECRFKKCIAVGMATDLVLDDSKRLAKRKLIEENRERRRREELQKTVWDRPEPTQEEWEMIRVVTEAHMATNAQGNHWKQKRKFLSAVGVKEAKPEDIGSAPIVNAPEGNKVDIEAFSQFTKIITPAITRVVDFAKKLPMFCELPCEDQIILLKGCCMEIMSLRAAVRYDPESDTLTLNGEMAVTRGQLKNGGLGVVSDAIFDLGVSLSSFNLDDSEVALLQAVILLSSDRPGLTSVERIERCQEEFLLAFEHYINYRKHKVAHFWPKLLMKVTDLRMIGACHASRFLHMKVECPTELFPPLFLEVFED
In short: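 HepG2 cells transiently transfected with multiplexed GAL4-UAS reporter units expressing chimeric zebrafish TRb–Gal4. Dosed 24 h with 3 nM 6-alpha-fluorotestosterone present; reporter mRNA measured by RT-PCR, HpaI digestion and capillary electrophoresis; gain of signal versus DMSO.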

[9] = ATG_XTT_Cytotoxicity_XSP1: Cytotoxicity Assessment in the Attagene TRANS-FACTORIAL Multi-Species (XSP1) HepG2 Assay (AID 2283810)
Protocol: ATG_XSP1_XTT_Cytotoxicity_multi-species is a cell-based, single-readout assay that uses HepG2, a human liver cell line, with measurements taken at 24 hours after chemical dosing in a 24-well plate. Xsp1 included 3 nM 6-alpha-fluorotestosterone to partially stimulate the androgen receptor.ATG_XTT_Cytotoxicity_XSP1 is an assay component measured from the ATG_XSP1_XTT_Cytotoxicity_multi-species assay. It is designed to make measurements of cell number, a form of viability reporter, as detected with fluorescence intensity signals by XTT cytotoxicity assay technology.This assay endpoint, ATG_XTT_Cytotoxicity_XSP1, was analyzed in the positive analysis fitting direction relative to DMSO as the negative control and baseline of activity. Using a type of viability reporter, loss-of-signal activity can be used to understand changes in the viability. Furthermore, this assay endpoint can be referred to as a primary readout, because the performed assay has only produced 1 assay endpoint. […]
Human liver HepG2 cells are transiently transfected with multiple reporter transcription units (MRTUs) in 6-well plates using FuGene 6 reagent (Roche; 3 ml FuGene/1 mg DNA). […] A major difference between the CIS and TRANS system is that in CIS activities of endogenous TFs are measured, whereas the TRANS assay evaluates changes in activities of exogenous, chimeric NR-Gal4 proteins. […]

[10] = target: GAL4 Transcription Factor (Internal Marker), GAL4 (gene 855828) (UniProt P04386); test: ATG_GAL4_XSP2: Attagene TRANS-FACTORIAL Multi-Species (XSP2) HepG2 Assay for GAL4 Transcription Factor (Internal Marker) (AID 2283814);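 also: GAL4 reporter mRNA background control in MRTU transfected cells not a receptor target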
Chain of GAL4 Transcription Factor (Internal Marker), GAL4 (gene 855828) (P04386 whole entry, looked up, the tested form may be a part): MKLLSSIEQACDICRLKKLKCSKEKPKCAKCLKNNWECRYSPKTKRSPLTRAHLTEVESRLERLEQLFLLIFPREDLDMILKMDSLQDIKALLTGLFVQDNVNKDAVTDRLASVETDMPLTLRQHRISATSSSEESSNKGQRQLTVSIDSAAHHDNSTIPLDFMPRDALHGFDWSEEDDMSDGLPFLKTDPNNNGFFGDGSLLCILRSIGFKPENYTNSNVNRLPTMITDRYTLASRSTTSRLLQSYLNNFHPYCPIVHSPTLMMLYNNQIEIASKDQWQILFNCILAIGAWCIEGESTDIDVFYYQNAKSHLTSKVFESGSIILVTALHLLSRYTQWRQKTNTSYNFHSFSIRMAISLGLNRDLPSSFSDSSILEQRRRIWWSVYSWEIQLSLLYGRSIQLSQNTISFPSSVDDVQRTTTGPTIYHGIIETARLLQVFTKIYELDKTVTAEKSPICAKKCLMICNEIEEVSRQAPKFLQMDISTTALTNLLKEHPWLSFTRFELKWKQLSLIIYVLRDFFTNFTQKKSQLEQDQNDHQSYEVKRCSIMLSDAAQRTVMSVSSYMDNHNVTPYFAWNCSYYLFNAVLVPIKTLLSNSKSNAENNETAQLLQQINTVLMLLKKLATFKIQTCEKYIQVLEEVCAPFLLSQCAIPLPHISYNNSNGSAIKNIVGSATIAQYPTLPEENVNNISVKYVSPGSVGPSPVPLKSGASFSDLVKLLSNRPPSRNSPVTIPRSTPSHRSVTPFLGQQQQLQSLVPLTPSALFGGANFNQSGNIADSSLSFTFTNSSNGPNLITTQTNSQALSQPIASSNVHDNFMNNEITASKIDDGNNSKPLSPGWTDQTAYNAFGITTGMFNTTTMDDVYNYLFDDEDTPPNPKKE
In short: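 Background-control readout: gain-of-signal fitted against DMSO. After 24 h exposure of transfected HepG2 (MRTU, GAL4-UAS reporters; 3 nM 6-alpha-fluorotestosterone, 1.5 nM norgestrel present), transcripts quantified by RT-PCR and capillary electrophoresis fluorescence.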

With Oc1ccc2c(c1)-c1ccccc1C2 the outcome [1] was “inactive”, the AC50 [2] was 6.32 µM (active) and 3.91 µM (active) and the AC50 [3] was 5.52 µM (active) and 2.58 µM (active). The AC50 [4] was 14.7 µM (active) and 6.87 µM (active).
For O=P(OC(CCl)CCl)(OC(CCl)CCl)OC(CCl)CCl, the outcome [5] was “inactive”, the outcome [6] was “inactive” and the outcome [7] was “inactive”. The outcome [8] was “inactive”, the outcome [9] was “inactive” and the outcome [1] was “inactive”. For the same molecule, the outcome [2] was “inactive”, the outcome [3] was “inactive” and the outcome [10] was “inactive”. For the same molecule, the outcome [4] was “inactive”.
For Clc1nc(Cl)c(Cl)c(Cl)c1Cl, the AC50 [2] was 26.2 µM (active) and 151 µM (active), the outcome [3] was “inactive” and the outcome [4] was “inactive”.
